# Assay results published in PMC3218832.
# Target: RELA (p65) subunit of heterodimer;p52 subunit (Homo sapiens;Homo sapiens, UniProt Q04206;Q00653 1-307;4-332)
# Assay: protein binding microarray; high values mean tight binding
# Settings: dsDNA, one strand shown
row,Sequence,binding signal [z-score]
1,CGGGTTATCCC,0.988
2,CAAGGGGTCCT,-0.546
3,AGAAGGCCCCT,0.149
4,GGGGTCGCCCC,2.18
5,CGAATTCTCCT,-0.707
6,AAGGGAATCCC,1.75
7,AAAAGGATCCT,-1.09
8,GAAGAGCCCCT,0.773
9,AAGGACGCCCT,-0.945
10,CGGATAATCCT,-0.831
11,CAGAGACCCCC,0.302
12,CAGAACCTCCT,-0.938
13,AAGAGGCCCCT,-0.248
14,CAAGGAGCCCC,-0.176
15,AGAAGGGTCCC,-0.123
16,AAAGAATTCCC,1.25
17,AAAAATCCCCT,2.84
18,AAATATCTCCC,-0.105
19,CAATTTATCCT,-0.71

row,Sequence,binding signal [z-score]
1,GGATGCGTCCT,-0.853
2,CAAATAATCCT,-0.746
3,AGGGATCTCCC,1.32
4,CAATTATCCCC,1.12
5,AAATACACCCC,0.204
6,AGGAAGCCCCC,1.31
7,GAAGGAACCCT,-0.818
8,AGAAACTTCCC,0.818
9,CGGTACATCCC,0.93
10,GAAATCGCCCC,0.557
11,AGATTATCCCT,0.522
12,GAATTAGTCCT,-0.862
13,AAAAGAATCCC,0.575
14,CGAGGCACCCT,-0.854
15,CAGAATTCCCC,2.29
16,AAGATGCCCCC,0.788
17,GAGAACTCCCC,1.05
18,GGGTACTCCCC,2.75
19,GAAAGAATCCT,-0.922

# Target: RELB subunit;p50 subunit (Homo sapiens;Homo sapiens, UniProt Q01201;P19838 120-401;7-356)
# Assay: as above
# Settings: dsDNA, one strand shown
row,Sequence,binding signal [z-score]
1,CGGGTTATCCC,0.155
2,CAAGGGGTCCT,-0.595
3,AGAAGGCCCCT,0.0369
4,GGGGTCGCCCC,1.44
5,CGAATTCTCCT,-0.948
6,AAGGGAATCCC,1.21
7,AAAAGGATCCT,-1.05
8,GAAGAGCCCCT,0.554
9,AAGGACGCCCT,-1.1
10,CGGATAATCCT,-1.02
11,CAGAGACCCCC,0.373
12,CAGAACCTCCT,-0.924
13,AAGAGGCCCCT,0.196
14,CAAGGAGCCCC,0.0779
15,AGAAGGGTCCC,-0.00663
16,AAAGAATTCCC,1.07
17,AAAAATCCCCT,3.22
18,AAATATCTCCC,0.365
19,CAATTTATCCT,-0.801

row,Sequence,binding signal [z-score]
1,GGATGCGTCCT,-1.18
2,CAAATAATCCT,-0.974
3,AGGGATCTCCC,1.27
4,CAATTATCCCC,1.3
5,AAATACACCCC,0.209
6,AGGAAGCCCCC,1.03
7,GAAGGAACCCT,-0.996
8,AGAAACTTCCC,0.409
9,CGGTACATCCC,0.529
10,GAAATCGCCCC,0.494
11,AGATTATCCCT,0.325
12,GAATTAGTCCT,-0.954
13,AAAAGAATCCC,0.356
14,CGAGGCACCCT,-0.726
15,CAGAATTCCCC,2.26
16,AAGATGCCCCC,0.97
17,GAGAACTCCCC,1.1
18,GGGTACTCCCC,1.95
19,GAAAGAATCCT,-0.95
